This is an account of results in ChEMBL document CHEMBL1201862, “PubChem BioAssay data set” (2004).

The whole screen tested about 400,000 compounds, of which about 2,100 (0.53%) were called active. About 14% were inconclusive and are not listed. The sample holds actives, similar compounds and a random draw of the others, so the mix is not that of the screen. How the calls were made is not given here.

The assay deals with Ataxin-2 (Homo sapiens) (UniProt Q99700). Description: qHTS for Inhibitors of ATXN expression. Format: functional.
Ataxin-2 (Homo sapiens), sequence (Q99700 whole entry): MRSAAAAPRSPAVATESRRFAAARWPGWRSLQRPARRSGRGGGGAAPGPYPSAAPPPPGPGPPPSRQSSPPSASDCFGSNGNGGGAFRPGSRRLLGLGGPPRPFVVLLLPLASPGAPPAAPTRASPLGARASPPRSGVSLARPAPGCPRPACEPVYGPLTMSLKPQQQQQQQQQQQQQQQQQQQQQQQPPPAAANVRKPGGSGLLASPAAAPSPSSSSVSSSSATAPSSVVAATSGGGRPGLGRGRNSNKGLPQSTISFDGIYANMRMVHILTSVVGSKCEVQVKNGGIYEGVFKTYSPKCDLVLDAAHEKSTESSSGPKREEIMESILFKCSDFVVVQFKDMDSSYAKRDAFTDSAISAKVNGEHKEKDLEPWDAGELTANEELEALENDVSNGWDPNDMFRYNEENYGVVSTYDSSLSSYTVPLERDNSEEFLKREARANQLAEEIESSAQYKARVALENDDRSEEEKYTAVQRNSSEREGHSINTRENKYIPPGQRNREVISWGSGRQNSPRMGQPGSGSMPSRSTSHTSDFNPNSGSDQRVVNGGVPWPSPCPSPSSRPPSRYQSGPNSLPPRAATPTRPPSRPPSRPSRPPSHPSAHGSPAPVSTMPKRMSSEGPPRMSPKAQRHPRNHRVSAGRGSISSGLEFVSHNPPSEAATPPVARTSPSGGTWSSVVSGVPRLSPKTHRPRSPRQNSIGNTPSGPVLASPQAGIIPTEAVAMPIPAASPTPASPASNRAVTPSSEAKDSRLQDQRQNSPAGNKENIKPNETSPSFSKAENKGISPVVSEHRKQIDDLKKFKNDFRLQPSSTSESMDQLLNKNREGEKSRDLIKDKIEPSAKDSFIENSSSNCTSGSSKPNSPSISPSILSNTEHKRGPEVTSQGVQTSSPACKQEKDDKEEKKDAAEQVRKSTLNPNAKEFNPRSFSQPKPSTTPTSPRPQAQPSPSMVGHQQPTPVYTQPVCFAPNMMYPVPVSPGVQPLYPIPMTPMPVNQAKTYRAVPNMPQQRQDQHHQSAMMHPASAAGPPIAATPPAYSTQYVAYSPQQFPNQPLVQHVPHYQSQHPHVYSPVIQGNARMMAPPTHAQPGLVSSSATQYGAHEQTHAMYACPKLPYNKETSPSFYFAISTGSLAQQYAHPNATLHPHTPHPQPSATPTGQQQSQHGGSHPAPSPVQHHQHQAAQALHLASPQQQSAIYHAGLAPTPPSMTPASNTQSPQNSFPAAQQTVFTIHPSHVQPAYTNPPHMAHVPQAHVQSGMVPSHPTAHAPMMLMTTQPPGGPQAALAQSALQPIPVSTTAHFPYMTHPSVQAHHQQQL
Turning to `Cc1cccn2c(=O)c3cc(C#N)/c(=N\C(=O)c4cccnc4)n(CC4CCCO4)c3nc12` (stereo not given), the Potency entry is “inactive”.

As to `Cc1cc(N=Nc2ccc(C)c(N=Nc3cc(C)c(N)cc3N)c2)c(N)cc1N`, the Potency was 39.8 µM (active).

As to `COCCNc1oc(/C=C/c2ccccc2)nc1C#N`, the Potency entry was “inactive”.

As to `Cc1ccc(-c2nc3ccccc3c(=O)o2)cc1`, the Potency result is “inactive”.

In the case of `O=[N+]([O-])c1ccc(/C=N/n2cnc3ccccc32)s1`, the Potency was 22.4 µM (active).

Take `CC1CCN(c2ccc3c(c2)S(=O)(=O)c2cccc(C(=O)NCc4cccc(F)c4)c2C3=O)CC1`: the Potency result was “inactive”.

Take `CCCN(CCC)CCCNC(=O)c1cc2c(=O)n(CC)c3ccccc3c2s1`: the Potency result was “inactive”.

As to `N=c1oc2cc(O)ccc2cc1C(=O)Nc1nc2ccccc2s1`, the Potency result was “inactive”.

On to `CC(=O)c1ccc2noc(-c3ccc(C)cc3)c2c1`, for which the Potency entry was “inactive”.

`CCOc1cc(C2NN=C(c3ccc(C)cc3)S2)ccc1O` (stereo not given): the Potency result is “inactive”.

As to `O=C(Cc1ccccc1C(=O)O)Nc1cccc2ccccc12`, the Potency entry was “inactive”.

With `Cc1cc(/C=C2\Cc3ccccc3C2=O)c(C)n1-c1ccccc1`, the Potency entry was “inactive”.

As to `CCOC(=O)c1c(NC(=O)c2ccno2)c2cc([N+](=O)[O-])ccc2n1C`, the Potency result is “inactive”.

As for `CN(c1ccccc1)c1ccc(/C=C/[N+](=O)[O-])cc1`, the Potency was 25.1 µM (active).

Consider `Cc1ccc(N2C(=O)CC(Sc3nc4ccccc4o3)C2=O)cc1Cl` (stereo not given), for which the Potency was 39.8 µM (active).

`C=CCn1c(S)nnc1-c1ccc2ncccc2c1`: the Potency entry is “inactive”.

For `N=c1n(CC(=O)c2ccc(Br)cc2)c2ccccc2n1Cc1ccccc1`, the Potency is 31.6 µM (active).

Consider `Cc1ccc(S(=O)(=O)NCCc2cn3nc(C)c(C)nc3n2)cc1C`, for which the Potency result was “inactive”.

Consider `COc1ccc(-c2csc(NC(=O)CSc3nnnn3C)n2)c(OC)c1`, for which the Potency entry was “inactive”.

As to `CC(C)(C)OC[C@H](NC(=O)c1[nH]cnc1C(=O)Nc1ccccc1F)C(=O)OC(C)(C)C`, the Potency is 35.5 µM (active).

As for `Cn1c2nc(=O)n(-c3ccccc3)c(=O)c-2nc2c1CCCC2`, the Potency result is “inactive”.

Consider `COc1cccc(-c2nc(CS(=O)(=O)CC(=O)Nc3cccc(C)c3C)c(C)o2)c1`, for which the Potency was 7.08 µM (active).

Consider `CCCCNC(=O)COC(=O)c1c2c(nc3ccccc13)/C(=C/c1cccs1)CC2`, for which the Potency result is “inactive”.

On to `COCCN(C(=O)CCl)C(C(=O)NC1CCCCC1)c1ccccc1C` (stereo not given), for which the Potency is 25.1 µM (active).

With `COc1cc(/C=N/Nc2ccc([N+](=O)[O-])cc2S(=O)(=O)N2CCOCC2)cc(OC)c1OC`, the Potency result is “inactive”.

Take `CCCCCn1c(=O)[nH]c2cc(C(=O)NCCCN3CCCCC3C)ccc2c1=O` (stereo not given): the Potency result was “inactive”.

Regarding `OCCN(CCO)c1nc(N2CCCCC2)c2nc(N(CCO)CCO)nc(N3CCCCC3)c2n1`, the Potency entry was “inactive”.

Regarding `Nc1cc2c(cc1O)CCCC2`, the Potency entry was “inactive”.

`COc1cccc2c1C(=O)c1c(O)c3c(c(O)c1C2=O)C[C@](O)(C(C)=O)C[C@H]3O[C@@H]1C[C@H](N)[C@H](O)[C@H](C)O1`: the Potency was 1 µM (active).

Take `CCn1cc(C(=O)OC)c(=O)c2cc(S(=O)(=O)N(C)C3CCCCC3)ccc21`: the Potency result was “inactive”.

For the compound `O=c1cc(N2CCCCC2)c(-c2ccccc2)nn1Cc1ccccc1`, the Potency entry was “inactive”.

Consider `O=C(N/N=C/c1cc(Br)c(O)c(Br)c1)c1cc2c(ccc3ccccc32)o1`, for which the Potency entry was “inactive”.

Turning to `COc1ccc(OC)c2sc(N(CCCN(C)C)C(=O)CCS(=O)(=O)c3ccccc3)nc12`, the Potency is 25.1 µM (active).

Take `COc1ccc([C@H]2C[C@H](O)[C@@H](n3cc(COC(=O)c4ccccc4)nn3)CN2CC2CCCCC2)cc1`: the Potency was 35.5 µM (active).

With `Oc1ccc(-c2onc3ccc(Cl)cc23)cc1`, the Potency result is “inactive”.

For `CSc1nc(N2CCN(c3ccccc3Cl)CC2)c2ccccc2n1`, the Potency result is “inactive”.

As for `NC(=O)CC(NC(=O)c1ccc(Br)cc1)c1ccc(NCc2ccc(F)cc2)c([N+](=O)[O-])c1` (stereo not given), the Potency is 39.8 µM (active).

Consider `CSCCC(NC(=O)COc1ccccc1)C(=O)NCCOc1ccccc1` (stereo not given), for which the Potency result is “inactive”.

On to `CS(=O)(=O)c1ccc(C(=O)OCC(=O)NC(=O)C2CCCCC2)cc1[N+](=O)[O-]`, for which the Potency was 35.5 µM (active).

`CCN(CC)CCN(C(=O)CCS(=O)(=O)c1ccccc1)c1nc2c(C)cc(C)cc2s1`: the Potency is 44.7 µM (active).

In the case of `Oc1cccc2ccc(Nc3ccccn3)nc12`, the Potency is 39.8 µM (active).

Regarding `Cc1ccc(C)c(N(C)S(=O)(=O)c2ccc3[nH]cc(C(=O)NC4CCCC4)c(=O)c3c2)c1`, the Potency was 28.2 µM (active).

With `CCc1nc2ccc(C(=O)N3CCN(c4cc(C)ccc4C)CC3)cc2nc1CC`, the Potency result was “inactive”.

Turning to `Cc1ccc(-c2ccc(S(=O)(=O)Nc3cccnc3)cc2)cc1`, the Potency entry is “inactive”.

`COC(=O)c1ccc(NC(=O)c2cccc(C)c2)cc1`: the Potency entry is “inactive”.

For `Nc1nnc(SCC(=O)NNC(=O)c2ccc([N+](=O)[O-])cc2)s1`, the Potency result was “inactive”.

On to `CC(C)OC(=O)CSc1nnc(COc2ccc([N+](=O)[O-])cc2)n1C`, for which the Potency result was “inactive”.

Regarding `Fc1ccc(C2CC(c3cccs3)=NN2c2ccccc2)cc1` (stereo not given), the Potency entry was “inactive”.

For `Cc1ccccc1-c1nc(C#N)c(N2CCCCC2)o1`, the Potency entry was “inactive”.

On to `COc1cccc(C2C3=C(O)CC(C)(C)CC3=NC(C)=C2C(=O)Nc2nc3ccccc3s2)c1OC` (stereo not given), for which the Potency entry was “inactive”.

With `Cc1cc(S(=O)(=O)NC2CC(C)(C)NC(C)(C)C2)c(Cl)cc1Cl`, the Potency entry is “inactive”.

As for `CCN1CCCC(OC(=O)c2cc(-c3ccc(C)cc3)nc3ccccc23)C1` (stereo not given), the Potency entry is “inactive”.

`Cc1cc(O)cc2c(=O)c3ccccc3sc12`: the Potency result was “inactive”.

Regarding `COc1cccc2c1cc1c(=O)n(CC(=O)NCCCN3CCN(C)CC3)nc(C)n12`, the Potency result is “inactive”.

Take `O=C(NN=C(S)Nc1ccccc1)c1ccc(O)cc1`: the Potency entry was “inactive”.

With `CCOC1=C2CN(S(=O)(=O)c3ccc(C)cc3)[C@H](c3cccc4ccccc34)C[C@H]2C(C#N)(C#N)C(C#N)(C#N)C1`, the Potency is 12.6 µM (active).

As for `CCC(=O)Nc1c(-c2ccccc2)c(=O)c2ccccc2n1C`, the Potency entry is “inactive”.

In the case of `CC(=O)Nc1ccc(C2=NN(c3ccccc3)C(c3ccccc3)C2)cc1` (stereo not given), the Potency entry was “inactive”.

In the case of `Fc1ccc2cnc(-c3ccccc3)c(-c3cc(C(F)(F)F)cc(C(F)(F)F)c3)c2c1`, the Potency is 35.5 µM (active).

In the case of `CCOC(=O)c1cnc2ccc3ccccc3c2c1O`, the Potency result is “inactive”.

Consider `COc1cc2c(cc1OC)C(C)N(S(=O)(=O)c1cnc(Cl)c(Cl)c1)CC2` (stereo not given), for which the Potency is 12.6 µM (active).

With `O=C1CCCC(O)=C1Sc1cc(Cl)c(Cl)cc1Cl`, the Potency entry was “inactive”.

`CCOC(=O)c1c(NC(C)=O)sc2c1CCC(C=O)=C2Sc1ccccc1`: the Potency is 39.8 µM (active).

`Nc1cccc2c1C(=O)N(CC(=O)NC13CC4CC(CC(C4)C1)C3)C2=O`: the Potency result is “inactive”.

On to `NC1=NC(=O)C(Cc2ccc(Br)cc2)S1` (stereo not given), for which the Potency result was “inactive”.

`CN1C/C(=C/c2ccccc2[N+](=O)[O-])C(=O)/C(=C\c2ccccc2[N+](=O)[O-])C1`: the Potency was 2.99 µM (active).

For `CC(C)(C)c1cc(NC(=O)COC(=O)c2ccccc2)n(-c2ccccc2)n1`, the Potency entry is “inactive”.

Turning to `O=S(=O)(c1ccc2nc(N3CCN(c4ccccc4)CC3)ccc2c1)N1CCCCC1`, the Potency result is “inactive”.

Turning to `Cc1ccc(/N=c2\oc3cc(O)ccc3cc2C(N)=O)cc1`, the Potency result is “inactive”.

Take `O=C(Cn1cc(C(F)(F)F)ccc1=O)NCc1ccc(F)cc1`: the Potency result was “inactive”.

In the case of `COc1ccc(CCN(C(=O)/C=C/C(=O)O)C2CC(=O)N(c3ccccc3)C2=O)cc1` (stereo not given), the Potency result was “inactive”.

Regarding `O=C(CN(Cc1ccccc1)C(=O)c1csnn1)NCCc1ccccc1`, the Potency entry was “inactive”.

Consider `COC(=O)c1ccc(C(=O)N(CCN(C)C)c2nc3c(Cl)cccc3s2)cc1`, for which the Potency result is “inactive”.

Consider `Cn1cnc([N+](=O)[O-])c1S(=O)(=O)c1cccc(Cl)c1`, for which the Potency is 8.91 µM (active).

For `Nc1ccc(OC(=O)Nc2ccc(O)cc2)cc1`, the Potency entry is “inactive”.

Turning to `Cc1cc(C(C)(C)C)n2nc(C)c(-c3ccccc3)c2n1`, the Potency entry is “inactive”.

In the case of `COc1cccc(NC(=O)CN2C(=O)c3cccc4cccc2c34)c1`, the Potency result is “inactive”.

Turning to `Oc1ccc(/C=C/c2ccnc3ccccc23)cc1`, the Potency entry was “inactive”.

On to `COc1ccc2nc(N3CCCC3)c(C#N)cc2c1`, for which the Potency result was “inactive”.

Turning to `C=CCn1c(SCc2cccc(F)c2)nc2cc(C(=O)N3CCC(C(N)=O)CC3)ccc2c1=O`, the Potency result is “inactive”.

Regarding `CC(=O)c1cc2ccc(O)cc2oc1=O`, the Potency result is “inactive”.

For the compound `CC(CCCC(C)(C)O)NC(=O)c1ccc(OC2CCN(C(=O)C3CC3)CC2)cc1` (stereo not given), the Potency entry was “inactive”.

Turning to `CCOCCCNC(=O)c1c(N)n(-c2ccc3c(c2)OCO3)c2nc3ccccc3nc12`, the Potency entry is “inactive”.

Regarding `Cc1ccc(OCC(=O)Nc2ccc(Cl)cc2)c(-n2nc3ccccc3n2)c1`, the Potency was 39.8 µM (active).

With `CC(=O)Oc1ccc2cc(-c3ccccc3)c(=O)oc2c1`, the Potency entry is “inactive”.

As to `O=C(NCCOc1ccccc1)c1ccccc1Cl`, the Potency result is “inactive”.

On to `Cc1ccc(S(=O)(=O)c2c(C)nn(C(C)(C)C)c2OC(=O)C(C)C)cc1`, for which the Potency result is “inactive”.

On to `CCOc1ccc(CNC(=O)C2CCCN(c3nnc(C)c4c(C)n(-c5ccccc5)nc34)C2)cc1` (stereo not given), for which the Potency was 15.8 µM (active).

Take `Cc1cc2sc3ccccc3c(=O)c2c(C)c1O`: the Potency result is “inactive”.

Consider `COc1ccc(-c2nc(CN3CCN(Cc4cccc(Cl)c4)CC3)c(C)o2)cc1`, for which the Potency entry was “inactive”.

Turning to `O=[N+]([O-])c1ccc(Sc2cccc[n+]2[O-])c2nonc12`, the Potency is 6.7 µM (active).

As to `O=C(C=Cc1ccccc1F)c1ccccc1`, the Potency is 31.6 µM (active).

Turning to `COc1ccc(/C=C/C(=O)c2ccc3ccccc3c2O)cc1CN1CCOCC1`, the Potency result was “inactive”.

For `C/C(CC(=O)NCc1ccco1)=N\NC(=O)Cc1ccc(-c2ccccc2)cc1`, the Potency entry is “inactive”.

For the compound `CS(=O)(=O)c1nc(-c2ccc(Br)cc2)cc(-c2ccccc2)c1C#N`, the Potency was 28.2 µM (active).

As for `O=C(NC(=S)NCc1ccco1)c1ccc(Br)cc1`, the Potency entry was “inactive”.

Turning to `Cc1cccc(NS(=O)(=O)c2ccc3nc(O)cc(C(=O)OC(C)C(=O)Nc4ccc([N+](=O)[O-])cc4)c3c2)c1` (stereo not given), the Potency entry is “inactive”.

Regarding `Cc1ccc(S(=O)(=O)N2CCN(C(=O)c3ccccn3)CC2)cc1`, the Potency entry is “inactive”.

`O=C(O)CSCC(=O)NCc1c(Cl)cccc1Oc1ccccc1`: the Potency entry is “inactive”.

In the case of `CC(C)c1ccc(Nc2c(-c3ccccc3O)nc3cnccn23)cc1`, the Potency is 39.8 µM (active).
